Screening data as filed in PubChem.
This is a sample that favours compounds with a hit; in the whole collection about 1.3% have one here.
Glioma ERSR ind: inducers of ER stress response in human glioma cells; U87-MG GRP78 promoter luciferase reporter, 16 h; Potency, µM, inactives show at the highest dose activation, actives largely listed as activators; 420,000 tested, 0.02% active; AID 602332; note: potency is the fitted concentration of half-maximal effect; series mostly up to about 76 µM; % of control where 0% means no effect; nearly all actives have a fitted effect of over 35% in size
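Stably transfected U87-MG glioma cells carrying a GRP78-based luciferase sensor; 16 h compound incubation. Luminescence end-point read 10 min after Bright-Glo addition at room temperature.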
FEN1 inh-1: inhibitors of human flap endonuclease 1 | 390,000 tested, 0.35% active | Potency, µM (doses to about 114 µM), without a hit: at the top dose activity change, negative = inhibition, most hits filed as inhibitors | P39748 | Recombinant FEN1 flap cleavage, fluorescence, 15 min; note: potency is the fitted concentration of half-maximal effect; % is set by controls: 0 for no effect and ±100 for the full control effect; nearly all actives have a fitted effect of over 65% in size
Target sequence (P39748 whole entry, looked up): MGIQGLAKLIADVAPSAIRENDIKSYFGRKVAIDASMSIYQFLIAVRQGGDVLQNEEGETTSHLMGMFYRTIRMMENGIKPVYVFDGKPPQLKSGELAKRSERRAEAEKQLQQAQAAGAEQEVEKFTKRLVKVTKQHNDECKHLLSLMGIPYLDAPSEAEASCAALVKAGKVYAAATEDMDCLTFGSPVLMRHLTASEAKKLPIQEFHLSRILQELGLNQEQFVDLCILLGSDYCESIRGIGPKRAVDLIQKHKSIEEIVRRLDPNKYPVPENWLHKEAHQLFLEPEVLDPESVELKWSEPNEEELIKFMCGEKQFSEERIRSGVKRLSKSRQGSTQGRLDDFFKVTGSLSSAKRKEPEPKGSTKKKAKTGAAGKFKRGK
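Concentration–response screening of FEN1 (10 nM): 15 min compound preincubation at room temperature, reaction started with 50 nM substrate and read at 0 and 15 min. Corrected, normalized data were fitted by a four-parameter Hill equation.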
WRN inhibitor: inhibitors of human WRN helicase; 360,000 tested, 0.46% active; WRN helicase unwinding, fluorescent forked duplex, kinetic; Potency, µM (titrated, usually from 114 µM), inactives show top-dose activity change, negative = inhibition, usual class: inhibitors; AID 651768; note: potency is the fitted concentration of half-maximal effect; % is set by controls: 0 for no effect and ±100 for the full control effect; nearly all actives have a fitted effect of over 55% in size
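Primary qHTS, 1536-well format. 20 nM WRN + compound, 15 min RT; start with 100 nM forked fluorophore/quencher duplex, 2 mM ATP (final); kinetic read ex 525/em 598 nm.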
Pin1 inh: inhibitors of human Pin1 | Potency, µM (titrated, usually from 115 µM), for the others: at the highest dose activity, negative = inhibition, hits mostly inhibitors | 390,000 tested, 0.009% active | Pin1 FP peptide displacement, HiFluor488, 10 min; active = well fitted inhibition curve with a large enough effect in the polarisation, with a control signal flat, not every such curve was filed as active; inconclusive = small, poorly fitted or top-dose-only effect, or effect the other way, or a change in a side signal; inactive = no such curve, though single readings can be large or run the other way; the % refers to the polarisation; note: potency is the fitted concentration of half-maximal effect; % is set by controls: 0 for no effect and ±100 for the full control effect
Target sequence (Q13526 whole entry, looked up): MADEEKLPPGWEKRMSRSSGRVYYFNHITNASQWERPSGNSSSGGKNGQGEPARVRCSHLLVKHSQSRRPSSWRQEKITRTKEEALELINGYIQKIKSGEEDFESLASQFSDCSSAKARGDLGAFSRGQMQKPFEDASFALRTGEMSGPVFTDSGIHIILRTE
Tb PGK inh: inhibitors of T. brucei phosphoglycerate kinase | PGK/GAPDH coupled, Kinase-Glo luminescence, 60 min | Potency, µM (highest dose often 57.5 µM), for the others: at the highest dose activity change, negative = inhibition, usual class: inhibitors | 380,000 tested, 0.043% active; note: potency is the fitted concentration of half-maximal effect; % is set by controls: 0 for no effect and ±100 for the full control effect; nearly all actives have a fitted effect of over 60% in size
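Recombinant glycosomal PGK reaction used 1,3-bisphosphoglycerate generated in-well by GAPDH (100nM final) in 100mM TEA pH 7.6, 5mM MgCl2, 0.01% Tween-20. After 60 minutes at room temperature, ATP was read by Kinase-Glo Plus luminescence end-point.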
PI5P4K alpha inh: inhibitors of human PI5P4K alpha; PI5P4Kalpha enzyme, ADP-Glo luminescence, 60 min; active compounds read low; max response, %; 330,000 tested, 1.2% active; AID 652105; active = max response of -50% or lower; inconclusive = between -30% and -50%; inactive = -30% or higher; note: value at the top dose of about 77 µM; % is set by controls: 0 for no effect and ±100 for the full control effect
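Luminescence from ADP-Glo served as readout of PI5P4Kalpha activity in a qHTS format. Reaction: enzyme, substrate, compound, ATP at 5 microM final, 60 min at RT.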
FEN1 inh-2: FEN1 inhibition, cherry-pick retest; shares compounds with FEN1 inh-1; 880 tested, 79% active; Potency, µM, most hits filed as inhibitors; FEN1 flap cleavage, TAMRA/BHQ2 fluorogenic DNA substrate; note: potency is the fitted concentration of half-maximal effect; nearly all actives have a fitted effect of over 60% in size
The depositor's hits bear a star; i = inactive; ? = inconclusive; nt = not tested or not shown; [ ] = dose if it differs, or a comment. Unless noted, calls come from the whole dose curve; as a rule, active = well fitted curve in the direction sought with a large enough effect; inconclusive = small, poorly fitted or top-dose-only effect, or another doubt; inactive = no such curve, though single readings can be large; an effect the other way counts as inactive or inconclusive.

SMILES	Glioma ERSR ind	FEN1 inh-1	WRN inhibitor	Pin1 inh	Tb PGK inh	PI5P4K alpha inh	FEN1 inh-2
O=C(N/N=C/c1cc(Br)c(O)c(Br)c1)c1cc2c(ccc3ccccc32)o1	1%	56µM*	35µM*	nt	-24%	-103*	43*
CN(C)CC(C)(C)CNC(=O)c1cnn(-c2nccc(-c3ccc4c(c3)OCO4)n2)c1-c1ccco1	-4%	nt	nt	nt	nt	nt	nt
O=C(Nc1ccccc1-c1cn2c(CN3CCNCC3)csc2n1)c1cnc2ccccc2n1	-12%	28µM*	nt	nt	nt	nt	24*
c1ccc(Sc2ccccn2)cc1	-7%	-8%	-5%	-9%	i	-23	nt
O=S(=O)(O)c1cc(O)c(N=Nc2ccc(O)cc2O)c2ccccc12	-8%	35µM*	40µM*	nt	25µM*	-78*	85*
O=C(O)c1cc(C(=O)O)cc(N2C(=O)CSC2=S)c1	-8%	?	-24%[11.6 µM]	nt	-11%	6	nt
Cc1nc2ccccc2c(=O)n1/N=C/c1ccc(O)c(O)c1O	-9%	?	3µM*	?	0%	-86*	11*
CC(NC(=O)C1CCOCC1)c1nnc2n1CCN(Cc1ccc(F)cc1)CC2 (stereo not given)	3%	nt	nt	nt	nt	nt	nt
O=C(COC(=O)c1ccc([N+](=O)[O-])o1)NCCCc1ccccc1	-4%	?	22%	-15%	-1%	-7	19*
CS(=O)(=O)c1ccc2nc(NC(=O)c3ccccc3)sc2c1	-7%	4%	-20%	1%	-14%	-12	nt
COc1cccc(C(=O)N(Cc2cc3ccc(C)cc3nc2N(C)C)C2CC2)c1OC	-4%	nt	nt	nt	nt	nt	nt
Cc1cccc(OCc2nnc(NC(=O)c3cccs3)s2)c1	-2%	-3%	6%	8%	-2%	-2	nt
O=C1C=C(O)c2ccccc2C1=O	3%	nt	nt	nt	nt	nt	nt
CN(C)C=Nc1ccc2nc3c(cc2c1)[nH]c1ccccc13	-1%	?	?	9%	nt	-6	30*
CCCCN(CC)CCNC(=O)c1cc2c(-c3ccc(Cl)cc3)nn(C)c2s1	0%	45µM*	88%	0%	-8%	8	38*
CCOc1cc(/C=C2\NC(=O)NC2=O)cc([N+](=O)[O-])c1O	-2%	-17%	-9%	-14%	i	-59*	nt
COc1ccc(CN2CCOc3c(O)cc(-c4cc(C)c5ccc(F)cc5n4)cc3C2)c(O)c1	-2%	nt	nt	nt	nt	nt	nt
CC(OC(=O)c1cccc(O)c1)C(=O)N(C)Cc1ccccc1 (stereo not given)	1%	-3%	-10%	3%	0%	-7	nt
O=C1CCc2cc(S(=O)(=O)NCc3ccccc3)ccc2N1	nt	nt	nt	5%	nt	nt	nt
COc1cccc(CC(=O)NCC2Cc3cc(Cl)cc(-c4ncccn4)c3O2)c1 (stereo not given)	-8%	nt	nt	nt	nt	nt	nt
CCOC(=O)N1CCN(c2cc(NCCC(=O)O)c3c4c(onc24)-c2ccccc2C3=O)CC1	-5%	?	-19%[57.1 µM]	?	?	?	nt
O=C1c2ccc3c4c(ccc(c24)C(=O)N1NC(=O)C(F)(F)F)CC3	-3%	56µM*	?	nt	-15%	nt	60*
CCOC(=O)C1Nc2ccc(Br)cc2C2C=CCC12 (stereo not given)	-4%	-20%	-21%	-23%	-8%	?	nt
Oc1ccc(CCNc2c3ccccc3nc3ccccc23)cc1O	?	18µM*	50µM*	0%	-4%	-11	3*
Cc1ccsc1C(=O)N(Cc1cc2ccc(F)cc2nc1N1CCC(O)CC1)CC1CCCO1 (stereo not given)	-1%	nt	nt	nt	nt	nt	nt
SMILES	Glioma ERSR ind	FEN1 inh-1	WRN inhibitor	Pin1 inh	Tb PGK inh	PI5P4K alpha inh	FEN1 inh-2
CC1CCCN(C(=S)SCC(=O)O)C1 (stereo not given)	-5%	2%	-2%	0%	5%	2	nt
O=C1N=c2ccccc2=C1c1sc(=O)[nH]c1O	-3%	-2%	-8%	?	2%	-87*	nt
O=C(Nc1cccc(NC(=O)c2cccs2)c1)c1ccc(Br)o1	0%	-9%	-6%	3%	-3%	6	nt
O=C(NCC1Cc2cccc(-c3cnccn3)c2O1)c1ccc(F)c(Cl)c1 (stereo not given)	-3%	nt	nt	nt	nt	nt	nt
CCOC(=O)N1CCN(C(=O)Cn2nc(-c3ccc(Cl)cc3)ccc2=O)CC1	-2%	-1%	6%	0%	-1%	-8	nt
C[C@@H]1CN(Cc2ccc3c(c2)CN(Cc2cccc4c2OCO4)CCO3)C[C@H](C)O1	-3%	nt	nt	nt	nt	nt	nt
Cc1cc(N(C)C)cc(C)c1/C=C/c1cc[n+](C)c2ccccc12	-5%	?	nt	nt	nt	nt	nt
COc1cccc(/C=C2\SC(=S)N(NS(=O)(=O)c3ccccc3)C2=O)c1OC	2%	-3%	-13%	-8%	i	-60*	nt
N#C/C(=C/c1ccc(-c2ccc(S(N)(=O)=O)cc2)o1)c1nc2ccccc2s1	-3%	12%	-5%	?	-2%	-53*	nt
O=C1N=c2ccccc2=C1c1[nH]c(=S)[nH]c1O	-5%	-10%	-18%	1%	i	?	nt
COc1cc(C)c2c(c1C=O)Oc1c(c(C)c(O)c3c1C(O)OC3=O)OC2=O (stereo not given)	-6%	?	50µM*	?	?	-64*	76*
COc1ccc(S(=O)(=O)Nc2cc(SCC(=O)O)c(O)c3ccccc23)cc1	-10%	?	79µM*	?	-11%	-51*	67*
O=C(COC(=O)c1ccc([N+](=O)[O-])o1)NC1CCCCC1	1%	?	-2%[11.6 µM]	-9%	-2%	0	6.7*
Cc1ccccc1C(=O)N1CC/C(=N/OS(=O)(=O)O)c2ccc(Cl)cc21	-4%	nt	nt	nt	nt	nt	nt
CCN(CC)CCNC(=O)c1cc2c(-c3ccc(Cl)cc3)nn(C)c2s1	?	28µM*	48%	-5%	-11%	-1	38*
CCOC(=O)C1=C(O)/C(=C/c2ccccn2)SC1=Nc1ccc(Cl)cc1	0%	-14%	-12%	11%	2%	13	nt
O=[N+]([O-])c1ccc(N/N=C/c2ccc(O)c(O)c2O)c(S(=O)(=O)N2CCOCC2)c1	-1%	20µM*	?	?	-1%	-98*	34*
COc1ccc(CCNC(=O)COC(=O)c2ccc([N+](=O)[O-])o2)cc1	-5%	?	-15%	?	-11%	-9	17*
COc1ccc(-c2nn(C)c3sc(C(=O)NCCN(C)C)cc23)cc1OC	-5%	18µM*	?	?	-7%	5	30*
CN(C)CCOC(=O)c1ccc2[nH]c3c(c2c1)CSCC3	0%	50µM*	-9%[11.6 µM]	-3%	-7%	-10	85*
COc1cc(O)c(C(C)=O)c(CC(=O)O)c1	-3%	22µM*	45µM*	nt	16µM*	-13	60*
CN1C2CCC1/C(=C\c1ccc(F)cc1)C(=O)/C2=C/c1ccc(F)cc1	0%	-5%	1%	0%	4%	-3	nt
